Source: article PMC5540273 (PLoS ONE, 2017)
“And” between values parts separate entries of the source, which are not always exact repeats. Identical values can stand only once. Like-named read-outs stand apart in the source and are kept apart here.

Legend:
Settings in all cases: n = 1
PRKCQ = system: PRKCQ
PRKD1 = system: PRKD1
PRKD2 = system: PRKD2
PRKD3 = system: PRKD3
PRKG1 = system: PRKG1
PRKG2 = system: PRKG2
PRKR = system: T1, PRKR
T1 construct: gene EIF2AK2

PRKX = system: PRKX
PRP4 = system: PRP4
PYK2 = system: T2, PYK2
T2 construct: gene PTK2B

[1] = concentration: 1 μM, replicates: in singlicate
[2] = concentration: 1 μM,replicates: in singlicate, 1 µM
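Note: KINOMEscan kinase panel screen.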

Cc1cc(N2Cc3ccccc3C2)nc(Nc2ccc(S(=O)(=O)N3CCOCC3)cc2)n1.Cl [GSK1669917]
%Inh (PRKCQ; [1]): 0% | %Inh (PRKD1; [1]): 0% | %Inh (PRKD2; [1]): 0% | %Inh (PRKD3; [1]): 0% | %Inh (PRKG1; [1]): 0% | %Inh (PRKG2; [1]): 0% | %Inh (PRKR; [1]): 0% | %Inh (PRKX; [1]): 0% | %Inh (PRP4; [1]): 16% | %Inh (PYK2; [1]): 0%

COc1cccc(NC(=O)NC2CCN(c3ccnc(Nc4ccc(F)cc4)n3)C2)c1 (centres unmarked) [GSK1379721]
%Inh (PRKCQ; [1]): 3% | %Inh (PRKD1; [1]): 0% | %Inh (PRKD2; [1]): 0% | %Inh (PRKD3; [1]): 19% | %Inh (PRKG1; [1]): 0% | %Inh (PRKG2; [1]): 0% | %Inh (PRKR; [1]): 1% | %Inh (PRKX; [1]): 21% | %Inh (PRP4; [1]): 47% | %Inh (PYK2; [1]): 0%

COc1cc2ncn(-c3cc(OCC4CCCO4)c(C(N)=O)s3)c2cc1OC (centres unmarked) [GSK204607]
%Inh (PRKCQ; [1]): 0% | %Inh (PRKD1; [1]): 0% | %Inh (PRKD2; [1]): 0% | %Inh (PRKD3; [1]): 0% | %Inh (PRKG1; [1]): 0% | %Inh (PRKG2; [1]): 0% | %Inh (PRKR; [1]): 13% | %Inh (PRKX; [1]): 10% | %Inh (PRP4; [1]): 4% | %Inh (PYK2; [1]): 0%

Cc1ccc(NC(=O)Nc2cccc(Cl)c2)cc1-c1ccc(C(=O)Nc2ccncc2)cc1 [GSK1398468]
%Inh (PRKCQ; [1]): 11% | %Inh (PRKD1; [1]): 0% | %Inh (PRKD2; [1]): 1% | %Inh (PRKD3; [1]): 22% | %Inh (PRKG1; [1]): 1% | %Inh (PRKG2; [1]): 0% | %Inh (PRKR; [1]): 1% | %Inh (PRKX; [1]): 80% | %Inh (PRP4; [1]): 47% | %Inh (PYK2; [1]): 0%

CC(C)(C)c1ccc(C(=O)Nc2cn3cc(Cl)ccc3n2)cc1
%Inh (PRKCQ; [1]): 18% | %Inh (PRKD1; [1]): 0% | %Inh (PRKD2; [1]): 0% | %Inh (PRKD3; [1]): 0% | %Inh (PRKG1; [1]): 0% | %Inh (PRKG2; [1]): 0% | %Inh (PRKR; [1]): 0% | %Inh (PRKX; [1]): 0% | %Inh (PRP4; [1]): 0% | %Inh (PYK2; [1]): 96.6%

O=C(Nc1n[nH]c2cc(-c3cccc(F)c3F)ccc12)C1CC1 [SB-733894]
%Inh (PRKCQ; [1]): 19% | %Inh (PRKD1; [1]): 0% | %Inh (PRKD2; [1]): 0% | %Inh (PRKD3; [1]): 0% | %Inh (PRKG1; [1]): 0% | %Inh (PRKG2; [1]): 0% | %Inh (PRKR; [1]): 3% | %Inh (PRKX; [1]): 0% | %Inh (PRP4; [1]): 4% | %Inh (PYK2; [1]): 0%

CC(C)(C)c1ccc(C(=O)Nc2cn3cc(-c4cccnc4)ccc3n2)cc1
%Inh (PRKCQ; [1]): 22% | %Inh (PRKD1; [1]): 21% | %Inh (PRKD2; [1]): 14% | %Inh (PRKD3; [1]): 5% | %Inh (PRKG1; [1]): 7% | %Inh (PRKG2; [1]): 26% | %Inh (PRKR; [1]): 0% | %Inh (PRKX; [1]): 10% | %Inh (PRP4; [1]): 22% | %Inh (PYK2; [1]): 7%

CS(=O)(=O)c1ccc(-c2nc3n(c2-c2ccncc2)CCC3)cc1 [SKF-105942]
%Inh (PRKCQ; [1]): 0% | %Inh (PRKD1; [1]): 3% | %Inh (PRKD2; [1]): 0% | %Inh (PRKD3; [1]): 0% | %Inh (PRKG1; [1]): 0% | %Inh (PRKG2; [1]): 5% | %Inh (PRKR; [1]): 0% | %Inh (PRKX; [1]): 2% | %Inh (PRP4; [1]): 11% | %Inh (PYK2; [1]): 0%

CSc1nn2c(=O)cc(N3CCOCC3)nc2n1Cc1cccc(C(F)(F)F)c1C [GSK2363608]
%Inh (PRKCQ; [2]): 0% and 66% | %Inh (PRKD1; [1]): 0% | %Inh (PRKD2; [2]): 7% and 4% | %Inh (PRKD3; [2]): 21% and 0% | %Inh (PRKG1; [2]): 39% and 1% | %Inh (PRKG2; [2]): 16% and 0% | %Inh (PRKR; [2]): 5% and 0% | %Inh (PRKX; [2]): 36% and 0% | %Inh (PRP4; [2]): 32% and 12% | %Inh (PYK2; [2]): 0% and 17%

NC(=O)c1nnc2ccccc2c1N
%Inh (PRKCQ; [1]): 3% | %Inh (PRKD1; [1]): 0% | %Inh (PRKD2; [1]): 53% | %Inh (PRKD3; [1]): 0% | %Inh (PRKG1; [1]): 0% | %Inh (PRKG2; [1]): 14% | %Inh (PRKR; [1]): 0% | %Inh (PRKX; [1]): 1% | %Inh (PRP4; [1]): 0% | %Inh (PYK2; [1]): 12%

Cn1ccc2ncnc(Oc3cccc(C(=O)Nc4ccccc4)c3)c21
%Inh (PRKCQ; [1]): 0% | %Inh (PRKD1; [1]): 0% | %Inh (PRKD2; [1]): 9% | %Inh (PRKD3; [1]): 0% | %Inh (PRKG1; [1]): 3% | %Inh (PRKG2; [1]): 0% | %Inh (PRKR; [1]): 0% | %Inh (PRKX; [1]): 0% | %Inh (PRP4; [1]): 5% | %Inh (PYK2; [1]): 0%

CCn1c(-c2ccccn2)nc2cnccc21 [SB-736398]
%Inh (PRKCQ; [1]): 14% | %Inh (PRKD1; [1]): 0% | %Inh (PRKD2; [1]): 0% | %Inh (PRKD3; [1]): 1% | %Inh (PRKG1; [1]): 0% | %Inh (PRKG2; [1]): 3% | %Inh (PRKR; [1]): 0% | %Inh (PRKX; [1]): 100% | %Inh (PRP4; [1]): 46% | %Inh (PYK2; [1]): 9%

O=C1NC(=O)C(N2CCc3ccccc32)=C1c1ccccc1Cl [SB-373598]
%Inh (PRKCQ; [1]): 7% | %Inh (PRKD1; [1]): 12% | %Inh (PRKD2; [1]): 3% | %Inh (PRKD3; [1]): 0% | %Inh (PRKG1; [1]): 36% | %Inh (PRKG2; [1]): 12% | %Inh (PRKR; [1]): 5% | %Inh (PRKX; [1]): 12% | %Inh (PRP4; [1]): 0% | %Inh (PYK2; [1]): 0%

Cc1c(Cn2ccn3c(=O)cc(N4CCOCC4)nc23)cccc1C(F)(F)F [GSK2289044]
%Inh (PRKCQ; [1]): 3% | %Inh (PRKD1; [1]): 6% | %Inh (PRKD2; [1]): 19% | %Inh (PRKD3; [1]): 0% | %Inh (PRKG1; [1]): 0% | %Inh (PRKG2; [1]): 9% | %Inh (PRKR; [1]): 4% | %Inh (PRKX; [1]): 25% | %Inh (PRP4; [1]): 0% | %Inh (PYK2; [1]): 0%

Cc1csc(-c2nc(Nc3ccncc3)c3ccccc3n2)n1 [GW869640]
%Inh (PRKCQ; [1]): 5% | %Inh (PRKD1; [1]): 69% | %Inh (PRKD2; [1]): 78% | %Inh (PRKD3; [1]): 71% | %Inh (PRKG1; [1]): 2% | %Inh (PRKG2; [1]): 12% | %Inh (PRKR; [1]): 33% | %Inh (PRKX; [1]): 0% | %Inh (PRP4; [1]): 0% | %Inh (PYK2; [1]): 0%

Cc1ccc(NC(=O)Nc2cccc(C(F)(F)F)c2)cc1 [GSK955403]
%Inh (PRKCQ; 1 µM): 24% | %Inh (PRKD1; 1 µM): 18% | %Inh (PRKD2; 1 µM): 0% | %Inh (PRKD3; 1 µM): 1% | %Inh (PRKG1; 1 µM): 19% | %Inh (PRKG2; 1 µM): 0% | %Inh (PRKR; 1 µM): 13% | %Inh (PRKX; 1 µM): 1% | %Inh (PRP4; 1 µM): 10% | %Inh (PYK2; 1 µM): 0%

COc1cc2nccc(Nc3ccc(NC(=O)c4ccc(C)cc4)c(O)c3)c2cc1OC.Cl [GW440132]
%Inh (PRKCQ; [1]): 16% | %Inh (PRKD1; [1]): 0% | %Inh (PRKD2; [1]): 0% | %Inh (PRKD3; [1]): 0% | %Inh (PRKG1; [1]): 0% | %Inh (PRKG2; [1]): 0% | %Inh (PRKR; [1]): 0% | %Inh (PRKX; [1]): 18% | %Inh (PRP4; [1]): 2% | %Inh (PYK2; [1]): 12%
